According to the supplement of paper PMC11417369:
± gives the standard deviation of the averaged measurements. Over roughly 25,000 sequences, “ln(normalized median fluorescence intensity)” has its median near 8.9; the highest 2% begin near 10. Many of the other results were omitted from the sample, so the highest values are more common in it than they were.

tested on: PfAP2-LT AP2 domain (GST-tagged); test: gcPBM binding intensity (ln(normalized median fluorescence intensity)); higher = stronger DNA binding
How it was run: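 GST-fused DNA-binding domains of P. falciparum, expressed in E. coli, were applied at about 25 μg on average for 1 h to an Agilent 4 × 180k array of primer-extended double-stranded 36-bp intergenic genomic probes and negative controls. Binding intensity is the highest Masliner-normalised natural-log median intensity across replicate spots of either probe orientation, measured with Alexa488 anti-GST antibody and a 488 nm scan.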

Sequence | gcPBM binding intensity (ln)
AGATCATAATATTATACACACATTATATATCTGTAA [CACACA_site4925] | 9.14 ± 0.26
ATCAACAAAACATACACACACATATATATATATATA [CACACA_site2989] | 10.32 ± 0.057
ACCTGAAGAGTCAAACGTACAAATATTATAAAATGA [XGTACX_site3188] | 8.77 ± 0.59
CGGACATACTAACGGACACACGTAAGAAAAAAAAAG [CACACA_site4504] | 9.05 ± 0.64
TAATAAATGACAAATTAACACACATATATTATATAT [CACACA_site9294] | 8.98 ± 0.36
AATGTACACCCACCCACACACAAACAAATATATATA [CACACA_site5521] | 10.1 ± 0.4
TATATATATAGACACACACACATATAAATAAATAAA [CACACA_site444] | 9.56 ± 0.34
AAAAAAAAAATATACACACACATATAAATATAAATA [CACACA_site7574] | 9.34 ± 0.42
TATATACAGAAACACACACACACATATATATATATA [CACACA_site2247] | 10.15 ± 0.057
AACATACATAGACACACACACACACGCACACGCACA [CACACA_site6373] | 10.35 ± 0.071
AATAAATAAGCACATACACACATACATACATACATA [CACACA_site6075] | 9.54 ± 0.26
CAATGTTGTACATACACACACACAAAAAAAAAATAA [CACACA_site2407] | 9.6 ± 0.45
TAAAATAAAACAAACACACACACACCGACACAAAAA [CACACA_site5993] | 10.1 ± 0.035
TAAAATGAATAAAATTGTACTTAATAATATTTTAAA [XGTACX_site5532] | 8.23 ± 0.57
TAAAAGTAAAGACATGCATGCATTGGTATCTTTTAC [TGCATGCA_site665] | 8.95 ± 0.35
CATATAAAAAGACACACACACACATATATATATATA [CACACA_site940] | 9.92 ± 0.31
ATATATATTTATATATGTACATATTTTTGTGTATTT [XGTACX_site1183] | 9.14 ± 0.44
ACCTATTTCAAACACACACACACACTAACAAACATA [CACACA_site8233] | 10 ± 0.13
AAAAAAAGTAAATGTTGTACTATAATATGTAATATA [XGTACX_site7966] | 8.63 ± 0.55
CGTGGGAGCAGACACACACACACACGCATATTTATA [CACACA_site6290] | 9.89 ± 0.45
TTTCCCCCATATAATGAACACACACCCTCCTCATAA [CACACA_site8110] | 9.84 ± 0.41
TATATTATTTATATTTGTACACAGCGATATGAAATA [XGTACX_site987] | 8.56 ± 0.46
ATTATGCACCAACACACACACACACCCCTAAAAAAT [CACACA_site2568] | 10.04 ± 0.057
TATTAAACTTGACACACACACACACGCATATATAAA [CACACA_site6496] | 10.1 ± 0.14

Sequence | gcPBM binding intensity (ln)
GAGCACCAAAATATATGTACATATGATAAATGTGAA [XGTACX_site1130] | 8.96 ± 0.51
GTAATCCACAAACACACACACATACACATATATATA [CACACA_site2728] | 9.98 ± 0.19
CATATATATATATATTGTACAAGATTGTTTTTTTAT [XGTACX_site3913] | 8.79 ± 0.3
GGAAACACAATATATACACACATATATATATATATA [CACACA_site235] | 10.1 ± 0.021
CGCATACACAGACACACACACACATATAAATATGTA [CACACA_site6444] | 9.98 ± 0.47
AAATGTACAGGACGCACACACATATATATATATATA [CACACA_site3674] | 10.11 ± 0.05
ATAAATAAATAAGTACATATATATATGTATATATAT [TGCATGCA_negctrl_site223] | 9.05 ± 0.42
AAAAAAAAAACACGCGCACACACACCCACCCACCCA [CACACA_site8689] | 10.365 ± 0.0071
AAAAAAAAAAAAAAGACACACATATATATATATATA [CACACA_site633] | 10.1 ± 0.13
ATTATGCACGGACACACACACACACCCCTAAAAAAT [CACACA_site5426] | 10.1 ± 0.32
TATACACCCAGACACACACACACACCCAAAAAAAAA [CACACA_site497] | 10.2 ± 0.3
GTATATATATACCATTGTACTTTCGTAAAAATATTT [XGTACX_site4846] | 8.8 ± 0.4
GGAATAATATAAAACACACACATAAATATAAATATA [CACACA_site3376] | 9.45 ± 0.35
ATATAACTTTTAAAAGCATGCAAATATTTACTCAAT [TGCATGCA_site396] | 8.78 ± 0.45
TACAATCTTTCATTATGTACTTAACATTTTTTCTGT [XGTACX_site8752] | 8.85 ± 0.52
TATGATACATAATATACATGCATACACAACATTCAG [TGCATGCA_site487] | 8.94 ± 0.37
CAATTAAACAATTAAACATGCAAAATGATATAATAA [TGCATGCA_site240] | 8.87 ± 0.49
TGTATGTCTTTATTTTGTACACAATATAAAAAATTA [XGTACX_site5441] | 8.51 ± 0.38
CACGCGAACATACATACACACACATATATATATATG [CACACA_site7951] | 9.69 ± 0.35
AGTATATAAAATACTGTATCGATGGGGGAGGGCGCA [CACACA_negctrl_site1612] | 10 ± 0.44
ATATATTTAAATAAAAGTACGTAAAGGTATATTTAA [XGTACX_site8088] | 8.88 ± 0.44
TTTAAATACAGACATACACACATACACGCACATATA [CACACA_site6400] | 9.49 ± 0.37
TATATACAAAATGCCTGTACATATATATTTATTTAT [XGTACX_site761] | 8.85 ± 0.35
GGGTATATATTATTATGTACACATGTATAAAATAAG [XGTACX_site2633] | 8.8 ± 0.52

Sequence | gcPBM binding intensity (ln)
AAAAGATAATTATGCACACACACACCCAGACACAAC [CACACA_site5428] | 10.34 ± 0.021
AATACAGACAGACACACACACAAAATAAAATACAAA [CACACA_site245] | 9.95 ± 0.38
TTAATATTATGTTAAAGTACTTTATATATATATAAT [XGTACX_site2646] | 8.57 ± 0.3
CAGATAAATAAACACACACACACATATATATATATA [CACACA_site9311] | 10.16 ± 0.078
AAAAAAAAAAGAATAGCACACACACCGATATAAATA [CACACA_site8111] | 9.71 ± 0.37
AATAATAAACACAATCAAATAAAATATGAAATATAA [GTGCAC_negctrl_site307] | 8.84 ± 0.49
CATAAATCAGCCATAACACACATACATATATACATA [CACACA_site8025] | 9.28 ± 0.42
CAAGCACCCAGACACACACACACACCCACACCCACA [CACACA_site369] | 10.1 ± 0.47
CTCCATATGAAACACACACACAAATGAAAAAAATAT [CACACA_site3018] | 9.82 ± 0.4
GATGCACTTTAAAAATGTACTTATACCTTTAATTGT [XGTACX_site6395] | 8.76 ± 0.41
AATTTGAAATATGTGGTGCAGTTATATAATATGTTT [GTGCAC_site9885] | 8.87 ± 0.41
TATGCTACATTATATGTACACACATATACATATATA [CACACA_site8199] | 9.11 ± 0.42
GGAATAACCGGACACACACACACATATATATATATA [CACACA_site5874] | 10.39 ± 0.057
TATATACGCATTTTTATACACACTTGTTTTATAAAA [CACACA_site727] | 8.79 ± 0.35
GAATACATAATAACATGTACACACATTCTTCTATAA [XGTACX_site8725] | 9.01 ± 0.36
ATATAAGTATAATTATGTACTTATACTTATATAAAT [XGTACX_site5585] | 8.62 ± 0.41
ATTCTACACGCACATACACACATATAAATATAAATA [CACACA_site7582] | 9.24 ± 0.35
CACAAAAGTAAGCACGCACACACAACCTGAAATAAA [CACACA_site166] | 9.59 ± 0.44
TTATATATAAATGTGTGTACTTATAAAATAATCATT [XGTACX_site5370] | 8.78 ± 0.43
AAGCAAACATATTAATGTACACACACCCACACACAA [XGTACX_site5806] | 9.95 ± 0.46
CATATACACGAACACACACACATATAAATAAATATA [CACACA_site6379] | 9.74 ± 0.29
ACTCTCTTATATTAAACACACATATATATATGTATA [CACACA_site2703] | 8.99 ± 0.42
ATTATTTTATTATAGTGTACTTTTTTAATCAAAGGA [XGTACX_site8921] | 8.44 ± 0.4
ATAATTAACAAATACACACACACACGCCCACAAAAA [CACACA_site6389] | 10 ± 0.11

Sequence | gcPBM binding intensity (ln)
AAAATTTAATATAATGCACACATAAAAAAAAAATCA [CACACA_site7882] | 8.87 ± 0.42
TATATACACAGACACACACACACATACACGCACATA [CACACA_site6909] | 10.1 ± 0.22
TTAAATAGCTGTAATTGTACAAATAAATACATAAAT [XGTACX_site3097] | 8.82 ± 0.38
TAAACATACAGATACACACACACACCCACAGAGACA [CACACA_site4429] | 10.15 ± 0.028
CATATATACTCATACACACACACACCGACACAGACA [CACACA_site5026] | 9.84 ± 0.17
AAAAAATTAGATTATGCACACACACTAATAAATAAT [CACACA_site8604] | 9.38 ± 0.32
TATACATATACATATACACACACACCCATAAATAAA [CACACA_site8372] | 9.8 ± 0.22
TTTATAATATGTTATACATGCAGGTACCTTTTTGTA [TGCATGCA_site746] | 8.9 ± 0.46
ATATATATATATAACACACGCAAAAAAATTAAATAA [CACACA_site1400] | 9.16 ± 0.38
TATTTATTAAAACACACACACACACCCACAAAATAA [CACACA_site241] | 10.04 ± 0.099
CATATATAAAAAAACACACACATATATATATATATA [CACACA_site1195] | 9.82 ± 0.042
ATAAAGCCATACAATACACACATTTTACATGGCTGT [CACACA_site5756] | 9.26 ± 0.42
CACAGACACGGACACACACACACACCGATATATATA [CACACA_site4353] | 9.88 ± 0.24
TATATATATATATATGCATGTACATATATTTGTTAT [TGCATGCA_site379] | 9.99 ± 0.4
ATACTAAAGAAACACACACACATATATATATAGAAT [CACACA_site100] | 9.94 ± 0.28
GTAATATATACAAAATGTACAAAACAATAACATGAT [XGTACX_site8575] | 9.2 ± 0.52
TATACTCAGAAACACACACACACACCCAAAAAAAAA [CACACA_site4434] | 10.1 ± 0.35
CCCTCCCCATGTTTAGTGCAAAAATATTTGAAATTG [GTGCAC_site9873] | 10.1 ± 0.057
CCCACTAAAAAACACACACACACACCCATATATATA [CACACA_site6140] | 10.31 ± 0.078
TTTTATGCTCAATTATTAAGAAATACTTTTTCTTCC [XGTACX_negctrl_site208] | 8.45 ± 0.68
TTTATAAACAAATGAACACACAAACATATATATATA [CACACA_site5713] | 9.33 ± 0.24
GCTAAAAGTATATGCACACACATATAGATGCACATA [CACACA_site6868] | 9.34 ± 0.33
GTACATACATAAAACACACACATATATATATATATA [CACACA_site1826] | 10.17 ± 0.071
